In PubChem BioAssay (NCATS):
Inconclusive results are not listed. Calls of active or inactive are those of the source. Unless noted, calls come from the whole dose curve; as a rule, active = well fitted curve in either direction with a large enough effect (not every such curve was filed as active); inconclusive = small, poorly fitted or top-dose-only effect, or another doubt; inactive = flat fitted curve, though single readings scatter.

Experiments:
[1] = molecular target: Lysosomal acid glucosylceramidase (Homo sapiens) (UniProt P04062); experiment: Glucocerebrosidase-p2 (AID 348; in the data active = potency below about 10 µM; note: potency is the fitted concentration of half-maximal effect); conditions: purified GBA, blue fluorogenic substrate, 40 min
Method in brief: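 Compounds titrated from 0.6 nM upwards against 0.2 nM enzyme in pH 5.9 citric acid/KH2PO4, taurocholate, tween-20; blue fluorogenic substrate 80 uM, 40 min room temperature, stopped and read Ex 365/Em 440 for AC50.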

[2] = AP1 Signaling Pathway (AID 357); conditions: ME-180 AP-1-bla reporter, EGF-induced, beta-lactamase ratio, 5 h; at 7.69 µM (top of the series) unless noted; note: % is set by controls: 0 for no effect and ±100 for the full control effect
Method in brief: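 ME-180 cells with beta-lactamase reporter under AP-1 response element, stimulated with EC50 EGF; compounds tested in titration series, 5 h at 37 °C. CCF4 substrate added 2.5 h at room temperature; 460/530 nm emission ratio gave %activity and AC50.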

[3] = molecular target: Cytochrome P450 1A2 (Homo sapiens) (UniProt P05177); experiment: p450-cyp1a2 (AID 410; calls by dose curve; note: potency is the fitted concentration of half-maximal effect;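 for activity change, negative = inhibition: -100% = full effect of reference inhibitor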); conditions: recombinant CYP1A2, luciferin-ME demethylation, luminescence; series mostly up to 57 µM
Method in brief: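 20nM CYP1A2 with 100uM Luciferin-ME (at Km) in 100mM KPO4; compound preincubated 10 min, NADPH regeneration added, 60 min at room temperature. Luciferin quantified by luminescence after detection reagent; normalized to 57 uM furafylline.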

[4] = Stat Signaling Pathway (AID 446); conditions: ME-180 SIE beta-lactamase reporter, IL-6 stimulated, 5 h; at 7.69 µM (top of the series) unless noted;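 note: ME-180 cervical cancer cells given 40 pM IL-6 alongside compound; SIE-controlled beta-lactamase reporter measured as 460/530 nm FRET emission ratio; % is set by controls: 0 for no effect and ±100 for the full control effect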
Method in brief: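 ME-180 SIE-bla cells; overnight plating; cpd + IL-6 40 pM, 5 h, 37 C; LiveBLAzer 2.5 h RT; 460/530 nm emission ratio. Normalized to 300 pM IL-6 and 125 nM JAK inhibitor controls.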

[5] = molecular target: Glucocorticoid receptor (Homo sapiens) (UniProt P04150); experiment: GR-EFC Redistribution (AID 451; calls by dose curve; note: potency is the fitted concentration of half-maximal effect); conditions: CHO-K1 GR-EFC translocation, beta-gal luminescence, 2 h
Method in brief: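 CHO-K1 cells expressing nuclear EA and GR-ED fragments of b-gal; compounds titrated up to 46 uM final, 2 h at 37 C. GR nuclear translocation read as complemented b-gal luminescence after 1 h RT detection.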

[6] = molecular target: Mitogen-activated protein kinase 10 (Mus musculus) (UniProt Q61831); experiment: JNK3 AlphaScreen Assay (AID 530); conditions: JNK3 lysate, c-Jun phosphorylation; series mostly up to 57.1 µM;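 note: kinase came from lysate of stimulated human HepG2 cells; signal reports phosphorylation of biotinylated GST-cJun 1-79 at Ser73 with 10 µM ATP; % is set by controls: 0 for no effect and ±100 for the full control effect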
Method in brief: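 Pre-activated (IL-1β/TNFα) JNK3 in HepG2 lysates phosphorylates biotin-GST-cJun(1-79), 10 uM ATP; anti-phospho-cJun(Ser73) AlphaScreen read at room temperature, pH 7.6 Tris buffer. Compounds pre-incubated 15 min as titrations.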

[7] = molecular target: 3',5'-cyclic-AMP phosphodiesterase 4B (Homo sapiens) (UniProt Q07343); experiment: qHTS Assay for Inhibitors of PDE-IV (AID 607; active = well fitted activation curve with a large enough effect in the main read-out, with a control signal flat, not every such curve was filed as active; note: % of control where 0% means no effect); conditions: HEK293 ACTOne CNG channel cells, membrane potential fluorescence; series mostly up to 22.9 µM
Method in brief: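 ACTOne HEK293 cells carry a modified cAMP-gated CNG channel and express endogenous PDE4; plated 1000 cells/well, compounds up to 22.9 uM final. Membrane-potential dye fluorescence (ex 535/em 590) was read; parental cells received 10 uM forskolin + 100 uM RO 20-1724.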

[8] = molecular target: Cytochrome P450 3A4 (Homo sapiens) (UniProt P08684); experiment: qHTS Assay for Activators of Cytochrome P450 3A4 (AID 885; active = well fitted curve in the direction sought with a large enough effect; an effect the other way counts as inactive or inconclusive; note: nearly all actives have a fitted effect of over 65% in size); conditions: recombinant CYP3A4, Luciferin-PPXE luminescence, 60 min; series mostly up to 57.1 µM
Method in brief: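 20nM CYP3A4 + 25uM Luciferin-PPXE (=KM), 200mM KPO4; cpd 10 min RT; NADPH regen, 60 min RT; stop w/ detection buffer, 20 min; luminescence. Normalized to 57 uM ketoconazole.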

[9] = qHTS Assay for Lipid Storage Modulators (AID 1519; calls by dose curve); conditions: Drosophila S3 cells, BODIPY lipid droplet/cell ratio, laser cytometry, cells loaded with oleic acid; for activity change, negative = inhibition: at 57.5 µM (top of the series)
Method in brief: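 Cells seeded at 5,000 per well were treated with compounds over a concentration series and loaded with oleic acid (400 uM, as added). Lipid droplet fluorescence (488 nm excitation, 500-530 nm channel) was read by laser-scanning cytometry and normalized to 20 uM Triacsin C.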

[10] = molecular target: Glucocorticoid receptor (Homo sapiens) (UniProt P04150); experiment: GR-GFP Redistribution (AID 450;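 active = compounds whose dose series gives a full or clear partial fitted curve of increased nuclear translocation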; note: potency is the fitted concentration of half-maximal effect); conditions: U2OS GR-GFP nuclear translocation, laser cytometry, 2 h
[11] = molecular target: Cytochrome P450 3A4 (Homo sapiens) (UniProt P08684); experiment: qHTS Assay for Inhibitors and Substrates of Cytochrome P450 3A4 (AID 884; active = well fitted curve in the direction sought with a large enough effect; an effect the other way counts as inactive or inconclusive; note: potency is the fitted concentration of half-maximal effect; nearly all actives have a fitted effect of over 50% in size); conditions: recombinant CYP3A4, Luciferin-PPXE luminescence; series mostly up to 57.1 µM
Method in brief: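 20 nM human CYP3A4 with 25 uM Luciferin-PPXE (at KM) in 200 mM KPO4, preincubated 10 min with compound; NADPH regeneration started a 60 min RT reaction. Luciferin detected by luminescence, normalized to 57 uM ketoconazole as full inhibition.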

[12] = molecular target: Cytochrome P450 2C19 (Homo sapiens) (UniProt P33261); experiment: qHTS Assay for Inhibitors and Substrates of Cytochrome P450 2C19 (AID 899; active = well fitted curve in the direction sought with a large enough effect; an effect the other way counts as inactive or inconclusive; note: potency is the fitted concentration of half-maximal effect; nearly all actives have a fitted effect of over 60% in size); conditions: recombinant CYP2C19, luciferin-H EGE luminescence; series mostly up to 57.1 µM
Method in brief: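 Signal comes from luciferase acting on luciferin released by CYP2C19-mediated hydroxylation of Luciferin-H EGE, 10uM (KM). Assay mix: 5nM enzyme, 50mM KPO4; 60 min at 37C with NADPH regeneration. Data normalized against 57uM ketoconazole.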

[13] = Confirmation and Secondary Assay for Modulators of Hemoglobin Beta Chain Splicing at IVS2 654 locus (AID 910; active = well fitted curve in the direction sought with a large enough effect; an effect the other way counts as inactive or inconclusive;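 note: HeLa cells stably carrying EGFP split by mutant beta-globin IVS2-654 intron; % of control where 0% means no effect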); conditions: HeLa EGFP-654 splicing reporter, GFP fluorescence, 48 h; series mostly up to 38.3 µM
Method in brief: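 HeLa cells stably expressing EGFP interrupted by β-globin IVS2-654 intron, seeded overnight in Opti-MEM/2% FCS, then treated 2 days at 37 °C. Restored splicing read as total peak GFP intensity per well by laser scanning cytometry (488 nm excitation, 500–520 nm emission); 500 nM antisense PNA as control.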

[14] = qHTS Assay for Identification of Small Molecule Agonists for Hypoxia Response Element Signaling Pathway (AID 914; active = well fitted activation curve with a large enough effect in the signal ratio, with a control signal flat, not every such curve was filed as active; the % refers to the signal ratio; note: potency is the fitted concentration of half-maximal effect; for activation: % of control where 0% means no effect); conditions: ME-180 (cervical carcinoma) HRE-bla reporter, beta-lactamase ratio, CoCl2, 17 h; activation: stronger effect = higher value
Method in brief: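 HRE-bla ME-180 cells with beta-lactamase reporter under hypoxia response element, compounds with EC50 CoCl2 for 17 hours at 37 C. CCF4 substrate, 460nm/530nm emission ratio gave %Activity; AC50 from titration series.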

[15] = Confirmation and Secondary Assay for Modulators of Hemoglobin Beta Chain Splicing at IVS2 705 locus (AID 930; active = well fitted curve in the direction sought with a large enough effect; an effect the other way counts as inactive or inconclusive;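 note: HeLa cells stably expressing the EGFP-705 splicing reporter; GFP fluorescence per well restored by corrected splicing of the IVS2-705 intron in EGFP; % of control where 0% means no effect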); conditions: HeLa EGFP-705 splicing reporter, GFP fluorescence, 48 h; series mostly up to 38.3 µM
Method in brief: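 HeLa cells stably carrying EGFP interrupted by mutant beta-globin intron 2 (IVS2-705) treated 2 days at 37C with compound; 500 nM antisense PNA as control. Correct splicing read as total peak GFP intensity per well by laser-scanning cytometry.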

[16] = NFAT Signaling Pathway (AID 444); conditions: Jurkat NFAT-bla M1, carbachol, beta-lactamase ratio, 5 h; at 7.69 µM (top of the series) unless noted;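 note: carbachol stimulus at about its EC50 of 1 µM final; % is set by controls: 0 for no effect and ±100 for the full control effect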
Method in brief: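 Jurkat cells with NFAT-driven β-lactamase reporter and co-expressed M1 receptor, stimulated with carbachol (final 1 uM, ~EC50), compound titration, 5 h at 37 °C. CCF4 loaded 1 h at RT; 460/530 nm ratio gave %activity and AC50.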

[17] = molecular target: Ubiquitin carboxyl-terminal hydrolase 1 (Homo sapiens) (UniProt O94782); experiment: Inhibitors of USP1/UAF1: Pilot qHTS (AID 504865; active = well fitted curve in the direction sought with a large enough effect; an effect the other way counts as inactive or inconclusive;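 note: rhodamine fluorescence freed from ubiquitin-rhodamine substrate followed over time; top concentration of the series differs between compounds; % is set by controls: 0 for no effect and ±100 for the full control effect; nearly all actives have a fitted effect of over 35% in size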); conditions: purified USP1/UAF1, Ub-rhodamine cleavage fluorescence; series mostly up to 54.9 µM
Method in brief: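 USP1/UAF1 complex at 1 nM preincubated 15 min at room temperature with compound, then Ub-Rho substrate added at 150 nM final. Fluorescence (480/540 nm) read kinetically in 50 mM HEPES pH 7.8, 0.5 mM EDTA, 1 mM TCEP, 0.1 mg/ml BSA, 0.01% Tween-20.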

[18] = measured here: cell count channel max response
[19] = measured here: lipid channel max response

Chain of Lysosomal acid glucosylceramidase (Homo sapiens) (P04062 whole entry, looked up): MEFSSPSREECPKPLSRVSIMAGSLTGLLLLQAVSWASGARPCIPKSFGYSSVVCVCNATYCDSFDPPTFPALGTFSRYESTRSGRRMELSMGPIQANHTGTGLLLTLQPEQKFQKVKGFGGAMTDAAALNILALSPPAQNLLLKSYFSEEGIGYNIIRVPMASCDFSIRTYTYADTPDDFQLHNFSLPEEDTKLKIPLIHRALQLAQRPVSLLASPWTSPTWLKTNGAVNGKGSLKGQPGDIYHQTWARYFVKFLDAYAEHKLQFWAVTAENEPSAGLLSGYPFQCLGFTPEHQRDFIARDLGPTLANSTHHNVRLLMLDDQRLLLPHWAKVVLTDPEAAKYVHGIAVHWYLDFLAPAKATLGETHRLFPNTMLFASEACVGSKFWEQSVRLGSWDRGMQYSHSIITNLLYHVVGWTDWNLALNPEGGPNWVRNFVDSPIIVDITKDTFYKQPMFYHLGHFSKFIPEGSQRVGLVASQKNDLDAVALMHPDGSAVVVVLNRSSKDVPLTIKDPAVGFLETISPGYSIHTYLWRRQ
Chain of Cytochrome P450 1A2 (Homo sapiens) (P05177 whole entry, looked up): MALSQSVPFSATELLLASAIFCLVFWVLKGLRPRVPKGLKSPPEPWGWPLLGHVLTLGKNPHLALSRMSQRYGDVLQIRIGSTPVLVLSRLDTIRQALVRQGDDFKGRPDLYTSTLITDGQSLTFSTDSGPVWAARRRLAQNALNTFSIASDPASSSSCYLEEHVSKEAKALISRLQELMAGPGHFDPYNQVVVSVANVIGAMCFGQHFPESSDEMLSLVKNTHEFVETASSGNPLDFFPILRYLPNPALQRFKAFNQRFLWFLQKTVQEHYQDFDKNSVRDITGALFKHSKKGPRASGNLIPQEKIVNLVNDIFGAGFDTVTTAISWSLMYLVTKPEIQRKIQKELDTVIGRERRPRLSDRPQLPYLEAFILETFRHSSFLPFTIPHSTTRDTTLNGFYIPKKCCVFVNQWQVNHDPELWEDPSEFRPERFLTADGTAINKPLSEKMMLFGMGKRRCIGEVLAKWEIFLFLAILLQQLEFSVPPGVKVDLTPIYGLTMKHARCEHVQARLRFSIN
Chain of Cytochrome P450 3A4 (Homo sapiens) (P08684 whole entry, looked up): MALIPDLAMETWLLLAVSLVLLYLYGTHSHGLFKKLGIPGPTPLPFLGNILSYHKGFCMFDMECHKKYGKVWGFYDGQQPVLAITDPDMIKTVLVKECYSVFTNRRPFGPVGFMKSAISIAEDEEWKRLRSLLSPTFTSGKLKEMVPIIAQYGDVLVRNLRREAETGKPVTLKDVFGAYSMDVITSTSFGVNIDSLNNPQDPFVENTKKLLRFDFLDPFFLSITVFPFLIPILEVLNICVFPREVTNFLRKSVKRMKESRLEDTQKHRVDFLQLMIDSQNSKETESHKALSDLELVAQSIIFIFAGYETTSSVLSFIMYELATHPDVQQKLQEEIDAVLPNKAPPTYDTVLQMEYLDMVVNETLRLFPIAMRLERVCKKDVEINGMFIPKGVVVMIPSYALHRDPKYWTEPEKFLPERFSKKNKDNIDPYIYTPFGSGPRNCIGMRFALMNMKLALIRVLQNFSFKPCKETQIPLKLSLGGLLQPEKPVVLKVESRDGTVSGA
Chain of 3',5'-cyclic-AMP phosphodiesterase 4B (Homo sapiens) (Q07343 whole entry, looked up): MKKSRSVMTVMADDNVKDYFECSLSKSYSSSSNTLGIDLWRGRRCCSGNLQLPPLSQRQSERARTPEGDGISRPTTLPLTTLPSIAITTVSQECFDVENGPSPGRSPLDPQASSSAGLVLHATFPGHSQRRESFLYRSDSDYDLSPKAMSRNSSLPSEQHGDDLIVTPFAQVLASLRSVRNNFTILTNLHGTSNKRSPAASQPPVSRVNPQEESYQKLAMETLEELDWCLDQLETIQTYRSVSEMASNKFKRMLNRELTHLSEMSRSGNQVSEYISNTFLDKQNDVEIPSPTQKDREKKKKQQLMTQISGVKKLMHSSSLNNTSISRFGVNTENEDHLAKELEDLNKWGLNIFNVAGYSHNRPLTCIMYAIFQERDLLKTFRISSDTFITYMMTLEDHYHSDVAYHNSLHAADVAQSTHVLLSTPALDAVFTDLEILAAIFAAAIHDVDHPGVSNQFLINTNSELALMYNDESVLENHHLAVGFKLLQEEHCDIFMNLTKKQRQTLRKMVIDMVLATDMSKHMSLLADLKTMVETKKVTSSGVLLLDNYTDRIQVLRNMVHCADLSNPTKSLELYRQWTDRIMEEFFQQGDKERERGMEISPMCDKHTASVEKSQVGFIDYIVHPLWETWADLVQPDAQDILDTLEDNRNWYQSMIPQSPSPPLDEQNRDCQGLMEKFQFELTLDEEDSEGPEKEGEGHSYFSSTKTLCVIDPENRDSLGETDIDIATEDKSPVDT
Chain of Glucocorticoid receptor (Homo sapiens) (P04150 whole entry, looked up, the tested form may be a part): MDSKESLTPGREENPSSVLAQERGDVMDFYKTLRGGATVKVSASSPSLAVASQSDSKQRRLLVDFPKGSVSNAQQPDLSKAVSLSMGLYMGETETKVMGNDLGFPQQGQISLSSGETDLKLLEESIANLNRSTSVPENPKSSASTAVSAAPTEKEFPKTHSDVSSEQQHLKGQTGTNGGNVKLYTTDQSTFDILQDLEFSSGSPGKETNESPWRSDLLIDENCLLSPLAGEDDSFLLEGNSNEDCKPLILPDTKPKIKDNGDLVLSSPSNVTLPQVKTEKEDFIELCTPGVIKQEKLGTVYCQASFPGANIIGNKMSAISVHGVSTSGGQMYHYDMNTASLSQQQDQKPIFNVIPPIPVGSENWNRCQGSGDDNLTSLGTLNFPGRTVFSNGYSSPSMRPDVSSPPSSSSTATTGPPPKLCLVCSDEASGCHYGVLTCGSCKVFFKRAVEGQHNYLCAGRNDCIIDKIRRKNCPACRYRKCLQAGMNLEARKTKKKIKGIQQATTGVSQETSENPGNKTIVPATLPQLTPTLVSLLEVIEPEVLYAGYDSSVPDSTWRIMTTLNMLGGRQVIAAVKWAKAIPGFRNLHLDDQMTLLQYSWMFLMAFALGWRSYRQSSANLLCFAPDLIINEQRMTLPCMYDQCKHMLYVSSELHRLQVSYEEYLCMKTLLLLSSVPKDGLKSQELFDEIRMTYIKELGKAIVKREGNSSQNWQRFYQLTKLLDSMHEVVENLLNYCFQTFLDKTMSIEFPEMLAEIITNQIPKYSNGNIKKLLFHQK
Chain of Ubiquitin carboxyl-terminal hydrolase 1 (Homo sapiens) (O94782 whole entry, looked up): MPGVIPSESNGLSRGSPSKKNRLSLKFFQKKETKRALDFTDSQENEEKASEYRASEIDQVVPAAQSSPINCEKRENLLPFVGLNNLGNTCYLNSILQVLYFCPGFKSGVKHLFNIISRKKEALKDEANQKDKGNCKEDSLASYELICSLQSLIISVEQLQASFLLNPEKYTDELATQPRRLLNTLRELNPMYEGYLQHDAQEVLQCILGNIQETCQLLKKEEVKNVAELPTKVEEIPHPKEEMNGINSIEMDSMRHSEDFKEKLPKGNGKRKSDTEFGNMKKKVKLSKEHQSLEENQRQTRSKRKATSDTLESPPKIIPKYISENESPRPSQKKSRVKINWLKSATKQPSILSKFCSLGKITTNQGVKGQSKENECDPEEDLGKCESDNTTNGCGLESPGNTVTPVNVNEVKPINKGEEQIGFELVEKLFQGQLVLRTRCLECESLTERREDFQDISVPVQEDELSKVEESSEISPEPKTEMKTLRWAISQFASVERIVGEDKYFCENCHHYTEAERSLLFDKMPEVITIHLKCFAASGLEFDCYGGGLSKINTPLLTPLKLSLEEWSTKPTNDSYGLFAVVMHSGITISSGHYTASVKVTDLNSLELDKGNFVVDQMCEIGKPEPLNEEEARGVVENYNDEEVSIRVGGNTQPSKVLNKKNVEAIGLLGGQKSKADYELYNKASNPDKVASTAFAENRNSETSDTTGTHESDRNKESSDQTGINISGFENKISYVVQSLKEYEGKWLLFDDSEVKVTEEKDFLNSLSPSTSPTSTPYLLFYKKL
Chain of Cytochrome P450 2C19 (Homo sapiens) (P33261 whole entry, looked up): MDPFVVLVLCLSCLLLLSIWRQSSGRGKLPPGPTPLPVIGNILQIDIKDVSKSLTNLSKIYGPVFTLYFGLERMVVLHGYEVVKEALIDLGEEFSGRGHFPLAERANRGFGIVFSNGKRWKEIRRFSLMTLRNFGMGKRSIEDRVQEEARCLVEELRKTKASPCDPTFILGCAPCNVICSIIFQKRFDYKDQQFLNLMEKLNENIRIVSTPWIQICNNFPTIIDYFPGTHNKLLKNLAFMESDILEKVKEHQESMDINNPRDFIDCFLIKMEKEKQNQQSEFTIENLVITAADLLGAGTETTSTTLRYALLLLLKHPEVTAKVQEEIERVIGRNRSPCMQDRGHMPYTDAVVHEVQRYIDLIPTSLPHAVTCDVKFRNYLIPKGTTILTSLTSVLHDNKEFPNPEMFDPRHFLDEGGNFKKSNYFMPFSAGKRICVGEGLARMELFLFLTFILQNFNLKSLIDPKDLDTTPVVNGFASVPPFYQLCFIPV

Compound | Potency [1] | activity change, negative = inhibition [2] | Potency [3] | activity, negative = inhibition [4] | Potency [5] | Potency [6] | Potency [7] | Potency [8] | activity change, negative = inhibition [9] | max response [9, 18] | max response [9, 19] | Potency [10] | Potency [11] | Potency [12] | Potency [13] | activation [14] | outcome [15] | activity change, negative = inhibition [16] | Potency [14] | Potency [17]
COc1ccccc1CN1CC[C@@]2(CCCN(S(=O)(=O)c3ccccc3)C2)C1 | > 11.4 µM (inactive) | 7.37% (inactive) | 25.1 µM (active) | 8.35% (inactive) | > 46 µM (inactive) | inactive | inactive | inactive | 6.22% (inactive) | 0.611% | 10.2% |  |  |  |  |  |  |  |  | 
COc1ccc2[nH]cc(CCNc3nc(-c4ccoc4)nc4ccccc34)c2c1 | 8.61 µM (active) | -4.09% (inactive) | 0.398 µM (active) | -9.95% (inactive) | > 46 µM (inactive) | inactive |  | inactive | 9.94% (inactive) | 6.9% | 18.2% | > 46 µM (inactive) | 3.16 µM (active) | 1.58 µM (active) | inactive | -13.1% (inactive) | inactive |  |  | 
FC(F)(F)c1cc(CN2CCC3(CCNCC3)CC2)cc(C(F)(F)F)c1 | > 11.4 µM (inactive) | 3.22% (inactive) | inactive | 1.83% (inactive) | > 46 µM (inactive) | inactive | inactive | inactive | -1.92% (inactive) | -8.05% | -9.72% |  |  |  |  |  |  | 9.54% (inactive) |  | 
N#Cc1ccc(CN2CC[C@@]3(CCCN(S(=O)(=O)c4ccccc4)C3)C2)cc1 | > 11.4 µM (inactive) | 0.616% (inactive) | 15.8 µM (active) | -5.91% (inactive) | > 46 µM (inactive) | inactive | inactive |  | -4.95% (inactive) | 13.6% | 7.48% |  |  |  |  |  |  |  |  | 
COc1ccccc1CN1CC[C@@]2(CCCN(C(=O)c3cc(C(F)(F)F)cc(C(F)(F)F)c3)C2)C1 | > 11.4 µM (inactive) | -0.111% (inactive) | 15.8 µM (active) | 4.98% (inactive) | > 46 µM (inactive) | inactive | inactive |  | 2.5% (inactive) | 2.09% | 7.48% |  |  |  |  |  |  |  |  | 
COc1ccc(NC(=O)N2CC[C@@]3(CCCN(C(=O)c4cc(C(F)(F)F)cc(C(F)(F)F)c4)C3)C2)cc1 | > 11.4 µM (inactive) | -20.8% (inactive) | inactive | -6.2% (inactive) | > 46 µM (inactive) | inactive | inactive | inactive | 6.21% (inactive) | 0.894% | 10.8% |  |  |  |  |  |  | 12.7% (inactive) |  | 
Cc1ccccc1-c1cncnc1NCCN1CCOCC1 | > 11.4 µM (inactive) | 24.4% (inactive) | 15.8 µM (active) | 7.48% (inactive) | > 46 µM (inactive) | inactive | inactive | inactive | 4.31% (inactive) | 0.273% | 3.28% | > 46 µM (inactive) | 1.58 µM (active) |  | inactive |  | inactive |  | 3.16 µM (active) | inactive
